Only some compounds are listed: those with a hit (about 32% of all), similar ones and a draw of the others.
PostGolgi yeast – growth inhibition of a yeast mutant, post-Golgi transport screen | post-Golgi transport phenotypic cell assay | AID 739 | inhibition, % at 10 µM | 98,000 compounds, 0.9% hits;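 also: yeast cells grown in 1536-well plates; yeast grown about 18 h at 30C before absorbance read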
PostGolgi ctrl – inhibits growth of the yeast control strain | efflux-deficient yeast background strain, growth absorbance A615, 16 h | inhibition, % at 10 µM | 98,000 compounds, 5% hits | AID 738
CYP2C19 inh – human CYP2C19 inhibition; CYP2C19 Supersomes, luciferin-H EGE luminescence, 30 min; inhibition, % at 5 µM; AID 778; 96,000 compounds, 21% hits;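 active = CYP2C19 inhibition above a set limit at 5 µM in the primary screen, cut at about 50% in these data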;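 also: plate controls were negative control wells for no effect and 2.5 mM tranylcypromine positive control for full effect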
Target sequence (P33261 whole entry, looked up): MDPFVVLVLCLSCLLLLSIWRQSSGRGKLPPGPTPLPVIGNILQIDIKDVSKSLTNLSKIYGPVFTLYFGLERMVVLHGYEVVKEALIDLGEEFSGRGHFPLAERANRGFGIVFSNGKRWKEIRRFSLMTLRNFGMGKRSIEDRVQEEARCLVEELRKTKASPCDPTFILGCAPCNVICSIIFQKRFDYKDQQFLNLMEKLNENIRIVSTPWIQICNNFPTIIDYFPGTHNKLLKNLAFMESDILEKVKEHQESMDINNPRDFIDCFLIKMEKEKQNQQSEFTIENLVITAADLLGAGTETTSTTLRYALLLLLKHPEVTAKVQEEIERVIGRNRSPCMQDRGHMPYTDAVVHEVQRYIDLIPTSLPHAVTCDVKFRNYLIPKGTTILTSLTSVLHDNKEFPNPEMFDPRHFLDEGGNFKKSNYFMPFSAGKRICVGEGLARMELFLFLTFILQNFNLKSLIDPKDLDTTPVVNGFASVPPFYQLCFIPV
CYP2C9 activ – CYP2C9 (human) activation. P11712. recombinant CYP2C9, luciferin-H conversion, luminescence; hits give high values; factor 1 = untreated enzyme, 0 = blocked. activation factor at 5 µM. 96,000 compounds, 1.4% hits. AID 1024;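 active = activation factor of 2 or more for CYP2C9 at a 5 µM dose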;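 also: 0 = sulfaphenazole-blocked wells and 1 = vehicle-only wells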
CYP2C19 act – activators of human cytochrome P450 2C19. recombinant CYP2C19, luciferin-H EGE luminescence; hits give high values; 0 = fully inhibited enzyme, 1 = untreated enzyme. AID 1025. 96,000 tested, under 10 active. P33261. activation factor at 5 µM;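 active = activation factor of at least 2 at 5 µM in the primary screen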;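 also: 0 = wells with 2.5 mM tranylcypromine and 1 = vehicle-only wells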
CYP2C9 inh – human CYP2C9 inhibition | P11712 | CYP2C9 Supersomes, luciferin-H conversion, luminescence | inhibition, % at 5 µM | 96,000 compounds, 20% hits | AID 777;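 active = blocking of liver enzyme CYP2C9 beyond about 50% at 5 µM, limit read from the data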
Starred values were filed as active, the others as inactive; / = not tested or not shown. Rule as the data show it, unless noted: active = inhibition above about 30%; inactive = the rest.

SMILES | PostGolgi yeast | PostGolgi ctrl | CYP2C19 inh | CYP2C9 activ | CYP2C19 act | CYP2C9 inh
Cc1ccc2c(c1)c1ncnc(N3CCOCC3)c1n2C | 20 | 36* | 2 | 0.8 | 1 | 18
O=C(Nc1nc2n(n1)C(c1ccccc1)C=C(c1ccccc1)N2)c1ccco1 (configuration not stated) | 19 | 12 | 31 | 0.3 | 0.7 | 73*
CS(=O)(=O)N(CCc1ccccc1)CC(=O)NCc1ccncc1 | -4 | 11 | 100* | 0 | 0 | 99*
CCOC(=O)C1CCN(Cc2ccccc2C)CC1 | 28 | 3 | 77* | 0.9 | 0.2 | 13
CCCC(=O)Nc1nc(C)c(-c2csc(Nc3ccc(Cl)cc3)n2)s1 | 23 | 56* | 54* | 0.7 | 0.5 | 31
Cc1ccc2c(c1)c1c(n2CC(O)Cn2nc(C)c(Br)c2C)C(=O)CCC1 (configuration not stated) | -5 | 8 | 11 | 0.9 | 0.9 | 7
O=C(O)C1CCCN(S(=O)(=O)c2ccc(Cl)s2)C1 (configuration not stated) | -1 | 4 | 1 | 0.9 | 1 | 10
OCCN(Cc1ccccc1)Cc1cccc(C(F)(F)F)c1 | 1 | 11 | 73* | 0.8 | 0.3 | 20
O=C(NCCc1ccccc1)c1ccc([N+](=O)[O-])cc1 | 1 | -1 | 48 | 1.2 | 0.5 | -16
Cn1c(SCC(=O)NCc2ccc3c(c2)OCO3)nnc1-c1cccs1 | 6 | 6 | 0 | 0.4 | 1 | 65*
CN(CCc1ccccn1)Cc1ccc(Cl)cc1 | 0 | -1 | 53* | 1.2 | 0.5 | -24
COC(=O)c1ccc(CSc2nnc3c(Cl)cc(Cl)cn23)o1 | 4 | 8 | 82* | 1 | 0.2 | 3
Cc1nc(NNC(=O)c2ccc([N+](=O)[O-])cc2)cc(-c2ccccc2)n1 | 0 | 14 | 14 | 0.5 | 0.9 | 48
O=C(NCc1ccco1)c1ccccc1F | 18 | 18 | -11 | 0.9 | 1.1 | 8
COn1c(SCc2cccc(Cl)c2)nc2ccccc2c1=O | -6 | 18 | 30 | 0.8 | 0.7 | 25
O=C1Cc2ccccc2C(c2ccc(Br)cc2)N1 (configuration not stated) | -10 | 16 | 100* | 0.3 | 0 | 71*
CC(C)n1c(-c2ccc(N(C)C)cc2)nc2ccccc21 | 4 | 15 | 61* | 0.4 | 0.4 | 62*
O=C(Nc1cccnc1)c1cc2nc(C3CC3)cc(C(F)(F)F)n2n1 | 2 | 2 | 64* | 0.3 | 0.4 | 74*
Cc1c(NC(=O)C2CCCN2S(=O)(=O)c2ccccc2)c(=O)n(-c2ccccc2)n1C (configuration not stated) | 13 | 2 | 5 | 1 | 0.9 | -5
COc1ccc(N/C=C(\C#N)c2nc3ccccc3n2C)c(OC)c1 | 24 | 49* | 37 | 1.3 | 0.6 | -29
COC(=O)c1cc(S(=O)(=O)n2nc(C)cc2C)c(Cl)cc1Cl | / | / | -5 | 1.1 | 1 | -15
O=C(O/N=C\c1ccc(N2CCCCC2)c([N+](=O)[O-])c1)c1c(F)cccc1F | 14 | -1 | 43 | 1.4 | 0.6 | -37
Cc1nn(Cc2cccc(C(=O)N3N=C(C(F)F)CC3(O)C(F)F)c2)c(C)c1[N+](=O)[O-] (configuration not stated) | -3 | 5 | 78* | 0.1 | 0.2 | 85*
Cc1cccc(C(=O)NC(=S)N2CCN(C)CC2)c1 | 2 | -3 | 1 | 0.9 | 1 | 5
CCOC(=O)Cc1c[nH]c2ccccc12 | 0 | 4 | 15 | 0.9 | 0.9 | 9
SMILES | PostGolgi yeast | PostGolgi ctrl | CYP2C19 inh | CYP2C9 activ | CYP2C19 act | CYP2C9 inh
Cc1cc(S(=O)(=O)Nc2cccc(O)c2)c(C)s1 | 0 | 6 | 92* | 0.7 | 0.1 | 30
CCc1nnc(NC(=O)CSc2nnc(-c3ccccc3NC(=O)c3ccccc3)o2)s1 | -2 | 2 | 11 | 0.5 | 0.9 | 51*
O=C1NC2(CCCCC2)Oc2ccccc21 | -4 | 0 | 24 | 1 | 0.8 | -4
CCOC(=O)c1c(-c2ccc(C)o2)csc1NC(=O)COC(=O)c1ccc(NC(N)=O)cc1 | -7 | 0 | 11 | 0.1 | 0.9 | 91*
Cc1ccc(-c2cc(-c3ccccc3)c(C#N)c(N)n2)o1 | 5 | 10 | 33 | 0.9 | 0.7 | 7
CC1CCN(c2ccc(C(=O)NCCc3ccccc3)cn2)CC1 | 12 | 9 | 11 | 0.3 | 0.9 | 67*
Cc1oc(-c2nc3ccccc3n2C)cc1C(=O)c1ccccc1 | 5 | 34* | / | / | / | /
COc1ccccc1S(=O)(=O)Nc1cccc(-c2nnc3n2CCCCC3)c1 | -4 | 5 | 8 | 0.9 | 0.9 | 12
CS(=O)(=O)N(CCc1ccccc1)CC(N)=O | -4 | 7 | 6 | 1 | 0.9 | 3
O=C(O)c1ccc(COc2cccc(CO)c2)cc1 | -17 | -2 | 86* | 0.7 | 0.1 | 31
CC(C)c1nc2ccccc2c2nnc(SCC(=O)NCc3ccco3)n12 | 12 | 8 | 98* | 0.2 | 0 | 76*
C=CCNC(=O)COC(=O)COc1ccc(Cl)cc1C | 3 | 4 | 7 | 1.2 | 0.9 | -15
O=C(Nc1ccc2c(c1)OCCO2)C1CCN(S(=O)(=O)c2cccc3nsnc23)CC1 | -4 | -3 | 38 | 0.8 | 0.6 | 23
COc1ccc(Cn2c(-c3ccco3)nc3oc4ccccc4c(=O)c3c2=O)cc1 | 6 | -2 | -4 | 0.8 | 1 | 16
Cc1ccccc1C1NC(=O)Cc2ccccc21 (configuration not stated) | 0 | 2 | 33 | 1.1 | 0.7 | -9
Cc1cc(N2CCOCC2)nc(NCc2ccccc2)n1 | 0 | -4 | 74* | 1 | 0.3 | -2
Cc1ccc2c(c1)CCCN2C(=O)c1c(C)noc1C | -15 | 11 | 47 | 0.6 | 0.5 | 35
Cc1cc(C)n(-c2nc(NCc3cccnc3)c3c4c(sc3n2)COC(C)(C)C4)n1 | 7 | 7 | 39 | 0.4 | 0.6 | 59*
COc1ccc(S(=O)(=O)N2CCN(Cc3ccccc3)CC2)cc1 | 2 | 3 | 89* | 1.1 | 0.1 | -11
CCOc1ccc(C2N(c3ccc(F)cc3)C(=O)C3CCCN32)cc1 (configuration not stated) | -7 | 1 | 83* | 0.2 | 0.2 | 83*

Source: PubChem BioAssay
